Each structure is given as a SMILES string. Inconclusive results are not listed. Calls of active or inactive are those of the source. The call rests on the fitted dose curve; in most records, active means well fitted inhibition curve with a large enough effect; inconclusive means small, poorly fitted or top-dose-only effect; inactive means flat fitted curve, though single readings scatter.

Chain of Calcium and integrin-binding protein 1 (Homo sapiens) (Q99828 whole entry, looked up): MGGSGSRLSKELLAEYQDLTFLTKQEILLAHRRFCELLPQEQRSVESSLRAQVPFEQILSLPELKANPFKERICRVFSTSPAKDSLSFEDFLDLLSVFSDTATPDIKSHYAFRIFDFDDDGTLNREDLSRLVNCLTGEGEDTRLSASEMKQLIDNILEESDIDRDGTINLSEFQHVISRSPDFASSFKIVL

This test deals with Calcium and integrin-binding protein 1 (Homo sapiens) (UniProt Q99828). Briefly: Primary qHTS for Identification of Calcium Integrin Binding Protein 1 (CIB1) Competitor (AID 1508620).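 Further: GST tagged CIB1 binding a fluorescein labelled alphaIIb integrin peptide tracer; top concentration of the series differs between compounds.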 To be noted: CIB1-GST / FITC-alphaIIb peptide fluorescence polarization; series mostly up to 57.7 µM. In outline:
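CIB1-GST (1 uM final) and compound incubated 15 min at room temperature before adding FITC-alphaIIb peptide tracer (100 nM final). Competition for binding read by fluorescence polarization (ex 480, em 540) after another 15 min at room temperature.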
On the technique in general: qHTS replaces the single test concentration by a dilution series.
`CN(C)NC(=O)CCC(=O)O`: the outcome was inactive.

On to `CCN1CCN(C(=O)Cc2ccc(Nc3ncc(F)c(Nc4ccc(C(=O)Nc5ccccc5Cl)cc4)n3)cc2)CC1`, for which the result was inactive.

Regarding `CC(C)[C@]12O[C@@H]1[C@@H]1O[C@]13[C@]1(O[C@H]1C[C@@H]1C4=C(CC[C@@]13C)C(=O)OC4)[C@H]2O`, the result was inactive.

As to `C=C1C[C@H]2[C@H]3CCC(=O)[C@@]3(C)CC[C@@H]2[C@@]2(C)C=CC(=O)C=C12`, the result was inactive.

With `Cc1c(N)nc([C@H](CC(N)=O)NC[C@@H](N)C(N)=O)nc1C(=O)N[C@H](C(=O)N[C@@H](C)[C@H](O)[C@@H](C)C(=O)N[C@@H](C(=O)NCCc1nc(-c2nc(C(=O)NCCC[S+](C)C)cs2)cs1)[C@@H](C)O)C(O[C@H]1O[C@H](CO)[C@H](O)[C@@H](O)[C@@H]1O[C@H]1O[C@H](CO)[C@@H](O)[C@H](OC(N)=O)[C@H]1O)c1cnc[nH]1` (stereo partly specified), the outcome was inactive.

`C=C[C@@H]1CN2CCC1C[C@H]2[C@H](O)c1ccnc2ccccc12` (stereo partly specified): the outcome was inactive.

Turning to `CC(C)(O)C=CC(=O)[C@](C)(O)[C@H]1[C@H](O)C[C@]2(C)[C@@H]3CC=C4[C@@H](C=C(O)C(=O)C4(C)C)[C@]3(C)C(=O)C[C@@]12C`, the outcome was inactive.

In the case of `C[C@]12CC[C@H](O)CC1=CC[C@H]1[C@H]3CCC(=O)[C@@]3(C)CC[C@@H]12`, the result was inactive.

Consider `CCOC(=O)c1cncn1[C@H](C)c1ccccc1`, for which the result was inactive.

For the compound `CC(=CCCC1=CCC(C2=CC(=O)OC2O)OC1O)CCC1=C(C)CCCC1(C)C` (stereo unspecified), the result was inactive.

With `O=[N+]([O-])c1ncc[nH]1`, the outcome was inactive.

With `COc1cc2cc(c1Cl)N(C)C(=O)C[C@H](OC(=O)C(C)C)[C@]1(C)O[C@H]1[C@H](C)[C@@H]1C[C@@](O)(NC(=O)O1)[C@H](OC)C=CC=C(C)C2`, the result was inactive.

As for `CN1CCN(c2ccc([N+](=O)[O-])c3no[n+]([O-])c23)CC1`, the outcome was inactive.

Take `COc1ccc2c(c1)[C@]13CCCCC1C(C2)N(C)CC3` (stereo partly specified): the outcome was inactive.

`CCCCCC[C@H]1C(=O)O[C@H](C)[C@H](NC(=O)c2cccc(NC=O)c2O)C(=O)O[C@@H](C)[C@@H]1OC(=O)CC(C)C`: the outcome was inactive.

With `CC(=Cc1csc(C)n1)[C@@H]1C[C@H]2O[C@]2(C)CCC[C@H](C)[C@@H](O)[C@@H](C)C(=O)C(C)(C)[C@@H](O)CC(=O)O1`, the result was inactive.

Turning to `CC(N[C@H]1C[C@H]1c1ccccc1)c1ccc2c(c1)OCCO2` (stereo partly specified), the result was inactive.

For `CC(C)N[C@@H]1CCn2c(=O)[nH]c3cccc(c32)[C@@H]1O`, the result was inactive.

Turning to `O=C1CCC[C@@H]2[C@H]3CCCN4CCC[C@@H](CN12)[C@@H]34`, the result was inactive.

In the case of `CC=C(C)C(=O)N[C@@H](c1ccccc1)[C@@H](O)C(=O)O[C@H]1C[C@@]2(O)[C@@H](OC(=O)c3ccccc3)[C@@H]3[C@]4(OC(C)=O)CO[C@@H]4C[C@H](O)[C@@]3(C)C(=O)[C@H](OC(C)=O)C(=C1C)C2(C)C`, the result was inactive.

For the compound `C[C@@H]1CC[C@@]2(OC1)O[C@H]1C[C@H]3[C@@H]4CC=C5C[C@@H](O[C@@H]6O[C@H](CO)[C@@H](O[C@@H]7O[C@@H](C)[C@H](O)[C@@H](O)[C@@H]7O)[C@H](O)[C@@H]6O[C@@H]6O[C@@H](C)[C@H](O)[C@@H](O)[C@@H]6O)CC[C@]5(C)[C@@H]4CC[C@]3(C)[C@@H]1[C@H]2C`, the result was inactive.

Take `CC(=Cc1csc(C)n1)[C@@H]1C[C@H]2O[C@@H]2CCC[C@H](C)[C@@H](O)[C@@H](C)C(=O)C(C)(C)[C@@H](O)CC(=O)O1`: the result was inactive.

`CCC(=O)OC1CCC2C3CCC4=CC(=O)CC[C@@]4(C)C3CC[C@]12C` (stereo partly specified): the outcome was inactive.

Regarding `CC(C)N(CCNC(=O)CN1CCCC1=O)C(C)C`, the outcome was inactive.

Regarding `O=C(Oc1ccc([N+](=O)[O-])cc1)N1CCN(Cc2cccc(Oc3ccccc3)c2)CC1`, the outcome was inactive.

On to `Cc1c(C(=O)Nc2cccc(C(F)(F)F)c2)cc(-c2ccccc2)n1CCCN1CCOCC1`, for which the outcome was inactive.

Regarding `C[C@]12COC(=O)C[C@@H]1CC[C@@H]1[C@H]2CC[C@@]2(C)[C@H]1CC[C@]2(C)O`, the outcome was inactive.

As for `CCCN1CCO[C@@H]2c3cc(O)ccc3OC[C@@H]21`, the result was inactive.

On to `C[C@]12Cc3cn[nH]c3C[C@@H]1CC[C@@H]1[C@H]2CC[C@@]2(C)[C@H]1CC[C@]2(C)O`, for which the outcome was inactive.

In the case of `C=C[C@@H]1CN2CCC1C[C@@H]2[C@@H](O)c1ccnc2ccccc12` (stereo partly specified), the result was inactive.

As to `c1cc2c(cc1[C@H]1OC[C@H]3[C@H]1CO[C@H]3c1ccc3c(c1)OCO3)OCO2`, the result was inactive.

Source of the values: PubChem BioAssay (NCATS).
